{
  "source": "paper PMC5540273",
  "about": "(PLoS ONE, 2017);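 further: KINOMEscan kinase panel screen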",
  "data": [
    {"tested_on": "DYRK1A", "settings": "concentration: 1 μM, replicates: in singlicate; n = 1", "units": {"%Inh": "%"}, "values": [
      {"smiles": "CCn1c(-c2ccncc2)nc2cnccc21", "note": "[SB-735216]", "%Inh": 4},
      {"smiles": "Cn1cc(-c2ccc3c(c2)CCN3C(=O)Cc2cccc(C(F)(F)F)c2)c2c(N)ncnc21", "note": "[GSK2606414]", "%Inh": 16},
      {"smiles": "CNc1nccc(-c2c(-c3ccc(F)cc3)ncn2CCCN2CCOCC2)n1", "note": "[SB-222516]", "%Inh": 6},
      {"smiles": "CN1CCC(n2cnc(-c3ccc(F)cc3)c2-c2ccnc(NC3CCNCC3)n2)CC1", "note": "[SB-229482]", "%Inh": 0},
      {"smiles": "Clc1cc(Nc2ncnc3cc[nH]c23)ccc1OCc1ccccn1", "%Inh": 0},
      {"smiles": "COc1cc2ncnc(Nc3ccc(OCc4ccccc4Br)c(Cl)c3)c2cc1OC.Cl", "note": "[GI261590]", "%Inh": 10},
      {"smiles": "Cc1ccc(C)c(NC(=O)NCCNc2ccnc(Nc3ccc(F)cc3)n2)c1", "note": "[GSK1379878]", "%Inh": 0},
      {"smiles": "Cl.O=S(=O)(c1cccc(F)c1)c1ccc(Nc2ncnc3cc(Br)sc23)cc1Cl", "note": "[GSK306886]", "%Inh": 7},
      {"smiles": "CCc1nc(-c2cccc(C)c2)c(-c2ccnc(NC(=O)c3ccccc3)c2)s1", "%Inh": 18},
      {"smiles": "FC(F)(F)c1ccc(-c2nn3ncccc3c2-c2ccnc(Nc3cccc(C(F)(F)F)c3)n2)cc1", "note": "[GW828205]", "%Inh": 0},
      {"smiles": "Cl.c1ccc(Cn2ccc3cc(Nc4ncnc5ccccc45)ccc32)cc1", "note": "[GW275568]", "%Inh": 4},
      {"smiles": "C[C@@H]1CCN(C(=O)CO)C[C@@H]1N(C)c1ncnc2[nH]ccc12", "%Inh": 0},
      {"smiles": "O=C(NCCCN1CCCC1=O)c1cnc(NCc2cc(Cl)ccc2Cl)nc1NC1CCNCC1", "%Inh": 0},
      {"smiles": "CSc1nn2c(=O)cc(N3CCOCC3)nc2n1Cc1cccc(Cl)c1Cl", "note": "[GSK2347225]", "%Inh": 19},
      {"smiles": "COc1ccc(Nc2nccc(N3CCC(NC(=O)c4cccc(NC(C)=O)c4)C3)n2)cc1", "note": "(centres unmarked) [GSK1379732]", "%Inh": 8},
      {"smiles": "Fc1cccc(COc2ccc(Nc3ncnc4sc(-c5ccc[nH]5)cc34)cc2Cl)c1", "note": "[GW707818]", "%Inh": 0},
      {"smiles": "O=C(Nc1ccccc1)Nc1ccc(Oc2ccc3nccn3n2)cc1", "%Inh": 0},
      {"smiles": "CN1c2ccc(-c3ccc(C(=O)NCCO)cc3)cc2-c2[nH]ncc2S1(=O)=O", "%Inh": 47},
      {"smiles": "FC(F)(F)c1ccc(-c2cc(-c3c[nH]nc3-c3ccccn3)ccn2)cc1", "note": "[GW599550]", "%Inh": 10},
      {"smiles": "Nc1nccc2scc(-c3ccc4c(c3)CCN4C(=O)Cc3cc(F)ccc3F)c12", "note": "[GSK2587663]", "%Inh": 0},
      {"smiles": "Cn1ccc2ncnc(Nc3ccc(Oc4cccc(Cl)c4)c(Cl)c3)c21", "%Inh": 22},
      {"smiles": "CS(=O)(=O)CCNCc1nc(-c2ccc3ncnc(Nc4ccc(OCc5cccc(F)c5)c(Cl)c4)c3c2)cs1.Cl", "note": "[GW583340]", "%Inh": 12},
      {"smiles": "CCCc1ccc(S(=O)(=O)NC2CCN(c3ccnc(Nc4ccc(OC)cc4)n3)C2)cc1", "note": "(centres unmarked) [GSK1379737]", "%Inh": 19}
    ]},
    {"tested_on": "DYRK1B", "settings": "concentration: 1 μM, replicates: in singlicate; n = 1", "units": {"%Inh": "%"}, "values": [
      {"smiles": "Cl.Cn1ccc(-c2cccc(Nc3ccnc4cc(-c5nccs5)ccc34)c2)n1", "note": "[GW525701]", "%Inh": 16},
      {"smiles": "Nc1nc(-c2ccccn2)c(-c2ccnc3ccccc23)s1", "note": "[GW548057]", "%Inh": 0},
      {"smiles": "CC(C)N1CCC(n2cnc(-c3ccc(F)cc3)c2-c2ccnc(N)n2)CC1", "note": "[SB-223132]", "%Inh": 5},
      {"smiles": "Fc1cccc(COc2ccc(Nc3ncnc4cc[nH]c34)cc2Cl)c1", "%Inh": 25},
      {"smiles": "Cc1cc(N2CCC(NS(=O)(=O)c3ccc(F)cc3)CC2)nc(Nc2cccc(C#N)c2)n1.O=C(O)C(F)(F)F", "note": "[GSK1653537]", "%Inh": 97.7},
      {"smiles": "C[C@H]1CC[C@@H](C(=O)Nc2ccccc2)CN1c1cc(-c2ccc3c(N)n[nH]c3c2)nc(N)n1", "note": "[GSK2283293]", "%Inh": 0},
      {"smiles": "CC(C)(C)c1ccc(-n2cnc3c(N)ncnc32)cc1", "note": "[SKF-97263]", "%Inh": 21},
      {"smiles": "Cc1ccc(NC(=O)c2cccc(C#N)c2)cc1-c1ccc(C(=O)Nc2ccncc2)cc1", "note": "[GSK1398463]", "%Inh": 19},
      {"smiles": "Fc1cccc(COc2ccc(Nc3ncnc4nn5ccccc5c34)cc2Cl)c1", "note": "[GW689066]", "%Inh": 0},
      {"smiles": "Cn1ccc2ncnc(Oc3ccc(NC(=O)Nc4cccnc4)c(Cl)c3)c21", "%Inh": 33},
      {"smiles": "COc1ccc(NC(=O)c2ccc(-c3cc(-c4nnc(C)o4)ccc3C)cc2)cc1", "note": "[GW595885]", "%Inh": 0},
      {"smiles": "CS(=O)(=O)CCNCc1ccc(-c2ccc3ncnc(Nc4ccc(OCc5ccccc5)c(Cl)c4)c3c2)o1.Cl", "note": "[GW574783]", "%Inh": 0},
      {"smiles": "CSc1ccc(NC2=C(c3ccccc3Cl)C(=O)NC2=O)cc1", "note": "[SB-342411]", "%Inh": 78},
      {"smiles": "CCn1c(-c2ccncc2)nc2cnccc21", "note": "[SB-735216]", "%Inh": 2},
      {"smiles": "Cn1cc(-c2ccc3c(c2)CCN3C(=O)Cc2cccc(C(F)(F)F)c2)c2c(N)ncnc21", "note": "[GSK2606414]", "%Inh": 0},
      {"smiles": "CNc1nccc(-c2c(-c3ccc(F)cc3)ncn2CCCN2CCOCC2)n1", "note": "[SB-222516]", "%Inh": 48},
      {"smiles": "CN1CCC(n2cnc(-c3ccc(F)cc3)c2-c2ccnc(NC3CCNCC3)n2)CC1", "note": "[SB-229482]", "%Inh": 23},
      {"smiles": "Clc1cc(Nc2ncnc3cc[nH]c23)ccc1OCc1ccccn1", "%Inh": 17},
      {"smiles": "COc1cc2ncnc(Nc3ccc(OCc4ccccc4Br)c(Cl)c3)c2cc1OC.Cl", "note": "[GI261590]", "%Inh": 0},
      {"smiles": "Cc1ccc(C)c(NC(=O)NCCNc2ccnc(Nc3ccc(F)cc3)n2)c1", "note": "[GSK1379878]", "%Inh": 1},
      {"smiles": "Cl.O=S(=O)(c1cccc(F)c1)c1ccc(Nc2ncnc3cc(Br)sc23)cc1Cl", "note": "[GSK306886]", "%Inh": 0},
      {"smiles": "CCc1nc(-c2cccc(C)c2)c(-c2ccnc(NC(=O)c3ccccc3)c2)s1", "%Inh": 50},
      {"smiles": "FC(F)(F)c1ccc(-c2nn3ncccc3c2-c2ccnc(Nc3cccc(C(F)(F)F)c3)n2)cc1", "note": "[GW828205]", "%Inh": 41},
      {"smiles": "Cl.c1ccc(Cn2ccc3cc(Nc4ncnc5ccccc45)ccc32)cc1", "note": "[GW275568]", "%Inh": 0},
      {"smiles": "C[C@@H]1CCN(C(=O)CO)C[C@@H]1N(C)c1ncnc2[nH]ccc12", "%Inh": 0},
      {"smiles": "O=C(NCCCN1CCCC1=O)c1cnc(NCc2cc(Cl)ccc2Cl)nc1NC1CCNCC1", "%Inh": 0},
      {"smiles": "CSc1nn2c(=O)cc(N3CCOCC3)nc2n1Cc1cccc(Cl)c1Cl", "note": "[GSK2347225]", "%Inh": 23},
      {"smiles": "COc1ccc(Nc2nccc(N3CCC(NC(=O)c4cccc(NC(C)=O)c4)C3)n2)cc1", "note": "(centres unmarked) [GSK1379732]", "%Inh": 87},
      {"smiles": "Fc1cccc(COc2ccc(Nc3ncnc4sc(-c5ccc[nH]5)cc34)cc2Cl)c1", "note": "[GW707818]", "%Inh": 38},
      {"smiles": "O=C(Nc1ccccc1)Nc1ccc(Oc2ccc3nccn3n2)cc1", "%Inh": 30},
      {"smiles": "CN1c2ccc(-c3ccc(C(=O)NCCO)cc3)cc2-c2[nH]ncc2S1(=O)=O", "%Inh": 49},
      {"smiles": "FC(F)(F)c1ccc(-c2cc(-c3c[nH]nc3-c3ccccn3)ccn2)cc1", "note": "[GW599550]", "%Inh": 23},
      {"smiles": "Nc1nccc2scc(-c3ccc4c(c3)CCN4C(=O)Cc3cc(F)ccc3F)c12", "note": "[GSK2587663]", "%Inh": 12},
      {"smiles": "Cn1ccc2ncnc(Nc3ccc(Oc4cccc(Cl)c4)c(Cl)c3)c21", "%Inh": 55},
      {"smiles": "CS(=O)(=O)CCNCc1nc(-c2ccc3ncnc(Nc4ccc(OCc5cccc(F)c5)c(Cl)c4)c3c2)cs1.Cl", "note": "[GW583340]", "%Inh": 20},
      {"smiles": "CCCc1ccc(S(=O)(=O)NC2CCN(c3ccnc(Nc4ccc(OC)cc4)n3)C2)cc1", "note": "(centres unmarked) [GSK1379737]", "%Inh": 8}
    ]}
  ]
}
